Activity calls are given as the source filed them. How the source made its calls: active means hit-call score of the fitted dose curve at least 0.9, where 1 is the maximum; inactive means score below 0.9.
Test: APR_HepG2_MicrotubuleCSK_1hr: Apredica 1-hour HepG2 Assay for Microtubule CSK Stabilty (AID 2282669)
Conditions: HepG2 microtubule cytoskeleton imaging, actives raise or lower the signal
Experimental: APR_HepG2_1hr is a cell-based, multiplexed-readout assay that uses HepG2, a human liver cell line, with measurements taken at 1 hour after chemical dosing in a 384-well plate.APR_HepG2_MicrotubuleCSK_1hr is one of 10 assay component(s) measured or calculated from the APR_HepG2_1hr assay. It is designed to make measurements of protein conformation, a form of conformation reporter, as detected with fluorescence intensity signals by HCS Fluorescent Imaging technology.Data from the assay component APR_HepG2_MicrotubuleCSK_1hr was analyzed into 1 assay endpoint. This assay endpoint, APR_HepG2_MicrotubuleCSK_1hr, was analyzed with bidirectional fitting relative to DMSO as the negative control and baseline of activity. Using a type of conformation reporter, measures of protein for gain or loss-of-signal activity can be used to understand the signaling at the cellular-level. Furthermore, this assay endpoint can be referred to as a primary readout, because this assay has produced multiple assay endpoints where this one serves a signaling function. To generalize the intended target to other relatable targets, this assay endpoint is annotated to the cell morphology intended target family, where the subfamily is cell conformation.
Cells were treated with dimethyl sulfoxide (DMSO) as a solvent control at a final concentration of 0.5% v/v or with compounds in DMSO with a resulting final DMSO concentration of 0.5% v/v. Compound treatment was done at concentrations of 0.39, 0.78, 1.56, 3.12, 6.24, 12.5, 25, 50, 100, and 200 uM in duplicate on each plate. Cells were treated with compounds for 1, 24, or 72 hr. Carbonyl […] m-chloro-phenylhydrazone (CCCP) and taxol were used as positive controls for mitochondrial function and cytoskeletal stability, respectively; DMSO served as the negative control for this experiment. Cells were fixed by the direct addition of 50 uL formaldehyde in Hank's Balanced Salt Solution (HBSS) to a final concentration of 3.7%. After incubation in the fixation medium for 30 min at room temperature (293-298 K), cells were rinsed twice with HBSS and treated with cell permeabilization buffer (16 uL of 0.5% Triton X-100) for 10 min at room temperature (293-298 K) before labeling. For mitochondrial membrane potential and mitochondrial measurements, pre-fixed cells were incubated with 50 uL of MitoTracker Red CMXRos (Invitrogen) at a concentration of 250 nM for 30 min before fixation. In the remaining cases, post-fixed cells were labeled by incubation with a multiplexed mixture of primary antibodies in HBSS for 60 min at room temperature (293-298 K) to detect immunoreactivity of c-Jun (1:500), phospho-histone H3 (1:100), phospho-histone H2A.x (1:200), p53 (1:400), alpha-tubulin (1:200) and Hoechst 33342 (2 ug/mL). Cells were labeled for multiplexed imaging on two separate plates: a) Hoechst 33342, MitoTracker Red, phospho-histone H3, and alpha-tubulin, and b) Hoechst 33342, phospho-histone H2A.x, and c-Jun. A final rinse with HBSS (50 uL) was performed before analysis. The primary and secondary antibodies for the proteins were phospho-histone H3 (rabbit anti-phospho-histone H3 and FITC-donkey anti-rabbit IgG), phospho-histone H2A.x (mouse anti-phospho-histone H2A.x and FITC-donkey anti-mouse IgG), c-Jun (rabbit anti-phospho-c-Jun and Cy3-donkey anti-rabbit IgG), p53 (sheep anti-p53 and Cy5-donkey anti-sheep IgG), alpha-tubulin (mouse anti-alpha-tubulin and Cy5-donkey anti-mouse IgG). These antibodies are available as the CellCiphr HepG2 assay kit (Millipore).Digital images of each well were captured using a Cellomics ArrayScan VTI (Thermo Scientific Cellomics) (0.8 NA objective, 0.63x optical coupler, and XF-93 filter set) at 20x magnification. The images were acquired using the autofocus feature of the ArrayScan instrument, which entails the following steps. First, the camera focuses on channel 1 (Hoechst 33342), where nuclei are identified. Second, a Z offset of 1 um is used for capturing mitochondria (MitoTracker Red). […]

Row | Structure (SMILES) | outcome
1 | COc1ccc(C(c2ccc(OC)cc2)C(Cl)(Cl)Cl)cc1 | inactive
2 | O=C(O)COc1nc(Cl)c(Cl)cc1Cl | inactive
3 | CC(C)(C)c1ccc(CSc2cnn(C(C)(C)C)c(=O)c2Cl)cc1 | inactive
4 | COC(=O)N(OC)c1ccccc1COc1ccn(-c2ccc(Cl)cc2)n1 | inactive
5 | CC1=C(C(=O)Nc2ccccc2)SCCO1 | inactive
6 | CNC(=S)S | inactive
7 | CON(C)C(=O)Nc1ccc(Cl)c(Cl)c1 | inactive
8 | CCOC(=O)C(Cl)Cc1cc(-n2nc(C)n(C(F)F)c2=O)c(F)cc1Cl (stereo not given) | inactive
9 | N#Cc1nn(-c2c(Cl)cc(C(F)(F)F)cc2Cl)c(N)c1S(=O)C(F)(F)F (stereo not given) | inactive
10 | CC1COC(Cn2cncn2)(c2ccc(Oc3ccc(Cl)cc3)cc2Cl)O1 (stereo not given) | inactive
11 | CCOC(=O)CC(SP(=S)(OC)OC)C(=O)OCC (stereo not given) | inactive
12 | C=CCC1=C(C)C(OC(=O)C2C(C=C(C)C)C2(C)C)CC1=O (stereo not given) | inactive
13 | CC(Oc1ccc(Cl)cc1Cl)C(=O)O (stereo not given) | inactive
14 | Cc1cc(Cl)ccc1OCC(=O)O | inactive
15 | CCOP(=S)(OCC)SCn1c(=O)oc2cc(Cl)ccc21 | inactive
16 | Cc1ccc(-c2c(Cl)nc(C#N)n2S(=O)(=O)N(C)C)cc1 | inactive
17 | CC(C)C1(C)N=C(c2nc3ccccc3cc2C(=O)O)NC1=O (stereo not given) | inactive
18 | CN(C)C(=S)SSC(=S)N(C)C | inactive
19 | COc1cnc(OC)n2nc(NS(=O)(=O)c3c(OCC(F)F)cccc3C(F)(F)F)nc12 | inactive
20 | CCNc1nc(Cl)nc(NC(C)C)n1 | inactive

Row | Structure (SMILES) | outcome
21 | COP(=S)(OC)Oc1nc(Cl)c(Cl)cc1Cl | inactive
22 | CCCN(CCC)c1c([N+](=O)[O-])cc(S(N)(=O)=O)cc1[N+](=O)[O-] | inactive
23 | O=C(O)c1nc(Cl)ccc1Cl | inactive
24 | CNC(=O)ON=CC(C)(C)SC | inactive
25 | COC(=O)C(C)Oc1ccc(Oc2ccc(Cl)cc2Cl)cc1 (stereo not given) | inactive
26 | CCc1nn(C)c(C(=O)NCc2ccc(C(C)(C)C)cc2)c1Cl | inactive
27 | Oc1ccccc1-c1ccccc1 | inactive
28 | CCCCC(CC)COC(=O)c1ccccc1C(=O)OCC(CC)CCCC (stereo not given) | inactive
29 | COc1nc(NC(C)C)nc(NC(C)C)n1 | inactive
30 | N#Cc1cc(Br)c(O)c(Br)c1 | inactive
31 | COC(=O)C=C(C)OP(=O)(OC)OC | inactive
32 | CCON=C(CC)C1=C(O)CC(c2c(C)cc(C)cc2C)CC1=O (stereo not given) | inactive
33 | CCNc1nc(Cl)nc(NCC)n1 | inactive
34 | COc1nc(C)nc(NC(=O)NS(=O)(=O)c2ccccc2CCC(F)(F)F)n1 | inactive
35 | OC(c1ccc(Cl)cc1)(c1cncnc1)c1ccccc1Cl (stereo not given) | inactive
36 | CCCCOC(=O)c1ccccc1C(=O)OCCCC | inactive
37 | CCCC1COC(Cn2cncn2)(c2ccc(Cl)cc2Cl)O1 (stereo not given) | inactive
38 | N#CC(CCc1ccc(Cl)cc1)(Cn1cncn1)c1ccccc1 (stereo not given) | inactive
39 | CS/C(C)=N/OC(=O)N(C)SN(C)C(=O)O/N=C(\C)SC | inactive
40 | COP(N)(=O)SC (stereo not given) | inactive

From PubChem BioAssay (EPA / NIEHS)
